Most compounds without a hit are left out; they make up all but 9.2% or so of the library.
FLuc modulator = qHTS profiling assay for firefly luciferase inhibitor/activator using purifed enzyme and Km concentrations of substrates (counterscreen for miR-21 project). 360,000 compounds, 6.9% hits. Luciferin 4-monooxygenase (Photinus pyralis), P08659. AID 588342, 2011. purified FLuc, Km substrates, luminescence inhibition. Potency, µM (series often up to 57.5 µM), for the others: top-dose activity change, negative = inhibition, usual class: inhibitors;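 note: plate controls were vehicle for no effect and reference inhibitor for full effect; nearly all actives have a fitted effect of over 55% in size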
Target sequence (P08659 whole entry, looked up): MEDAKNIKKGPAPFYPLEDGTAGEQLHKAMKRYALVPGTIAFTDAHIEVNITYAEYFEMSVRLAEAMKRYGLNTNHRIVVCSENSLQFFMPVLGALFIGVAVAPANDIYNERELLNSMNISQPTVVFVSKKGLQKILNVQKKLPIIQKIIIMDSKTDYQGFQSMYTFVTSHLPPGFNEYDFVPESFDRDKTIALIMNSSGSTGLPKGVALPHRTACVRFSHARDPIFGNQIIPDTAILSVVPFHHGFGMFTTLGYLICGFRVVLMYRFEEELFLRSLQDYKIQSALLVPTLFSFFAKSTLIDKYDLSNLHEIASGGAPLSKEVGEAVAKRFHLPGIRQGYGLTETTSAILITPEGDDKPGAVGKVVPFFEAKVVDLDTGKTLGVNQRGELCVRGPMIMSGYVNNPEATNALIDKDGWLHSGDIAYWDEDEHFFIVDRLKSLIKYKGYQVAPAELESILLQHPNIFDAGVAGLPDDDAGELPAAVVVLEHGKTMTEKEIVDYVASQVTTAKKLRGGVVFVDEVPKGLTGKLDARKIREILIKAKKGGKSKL
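Purified P. pyralis luciferase, 10 nM final, with Km-level 10 uM D-luciferin and 10 uM ATP in 50 mM Tris acetate pH 7.5, 10 mM Mg acetate, 0.01% Tween-20, 0.05% BSA; 6-point qHTS titration about 60 µM downward; luminescence read.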
ELG1 repair inh = qHTS screen for small molecules that inhibit ELG1-dependent DNA repair in human embryonic kidney (HEK293T) cells expressing luciferase-tagged ELG1 | AID 504467, 2011 | HEK293T ELG1-luciferase reporter, luminescence, 16 h; DNA damage induced by 5-fluorouridine | 330,000 compounds, 2.3% hits | Potency, µM (titrated, usually from 46.1 µM), for inactives: at the highest dose activity change, negative = inhibition, most hits filed as inhibitors; note: % is set by controls: 0 for no effect and ±100 for the full control effect; nearly all actives have a fitted effect of over 55% in size
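5-Fluorouridine DNA damage + compound/DMSO, 2,000 cells/well, 16 h, 37 °C/5% CO2. ONE-Glo, 30 min RT, luminescence. Readout = decrease in reporter signal.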
ELG1 genotox = qHTS screen for small molecules that induce genotoxicity in human embryonic kidney (HEK293T) cells expressing luciferase-tagged ELG1; HEK293T ELG1-luciferase reporter, luminescence, 16 h; Potency, µM (series often up to 46 µM), inactives show at the highest dose activity change, positive = activation, actives largely listed as activators; 330,000 compounds, 1.3% hits; AID 504466, 2011; note: % of control where 0% means no effect; nearly all actives have a fitted effect of over 60% in size
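Reporter readout depends on ELG1 protein level, which increases with genetic stress. After 16 hr compound exposure at 37 °C, luciferase activity was quantified using ONE-Glo.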
NPC1 promoter act = qHTS Assay for NPC1 Promoter Activators | Huh7 NPC1 promoter luciferase reporter, 24 h | Potency, µM (titrated, usually from 9.22 µM), inactives show top-dose activation, hits mostly activators | 320,000 compounds, 2.4% hits; note: % of control where 0% means no effect; nearly all actives have a fitted effect of over 60% in size
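Huh7 cells stably carrying NPC1 promoter–luciferase, plated in Opti-MEM with 10% FBS for 2 h, were exposed to compound in DMSO for 24 h at 37 °C; luciferase reagent was added for 10 min and luminescence read.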
Rab9 promoter act = qHTS Assay for Rab9 Promoter Activators. Huh7 Rab9 promoter-luciferase reporter, luminescence, 24 h. Potency, µM (series often up to 9.22 µM), inactives show at the top dose activation, negative = inhibition, usual class: activators. 320,000 compounds, 2.8% hits. AID 485297, 2010; note: % of control where 0% means no effect; nearly all actives have a fitted effect of over 60% in size
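Quantitative HTS format; Huh7 Rab9-luciferase reporter cells (1500/well) receive compound 2 h post-plating, incubate 24 h at 37 °C, then get luciferase reagent for 10 min before luminescence reading.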
SMN2 splice up = qHTS Assay for Enhancers of SMN2 Splice Variant Expression; Potency, µM (series often up to 46.1 µM), without a hit: at the top dose activity change, positive = activation, usual class: activators; 210,000 compounds, 2.8% hits; HEK293 SMN2-luciferase splicing reporter, luminescence, 30-36 h; note: % of control where 0% means no effect; nearly all actives have a fitted effect of over 55% in size
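HEK293 cells carry an SMN2 […]–luciferase reporter in which exon 7 inclusion puts luciferase in frame. Cells were plated 10-12 h before compound addition, then incubated 30-36 h at 37C. ONE-Glo luminescence was read; sodium butyrate at 4.5 mM final served as control.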
* hit, by the source's call; ? = inconclusive; / = no result shown. Calls come from the whole dose curve; as a rule, active = well fitted curve in the direction sought with a large enough effect; inconclusive = small, poorly fitted or top-dose-only effect, or another doubt; inactive = no such curve, though single readings can be large; an effect the other way counts as inactive or inconclusive. Potency is the fitted concentration of half-maximal effect.

SMILES	FLuc modulator	ELG1 repair inh	ELG1 genotox	NPC1 promoter act	Rab9 promoter act	SMN2 splice up
COc1ccc(CC(=O)O/N=C(\N)c2ccccn2)cc1OC	-14%	?	1%	9%	0%	/
Oc1ccc2ccccc2c1-c1sc(Nc2ccccc2)n[n+]1-c1ccc(F)cc1	0%	16%	-1%	-4%	-1%	/
CCCC(=O)Nc1ccc(-c2nc3ncccc3o2)cc1	13µM*	?	?	2.2µM*	2µM*	/
CCOC(=O)c1ccc(NCc2nc3ccccc3[nH]2)cc1	21µM*	?	?	?	?	3%
C=CCn1c(SCC(=O)NCC)nc2sc3c(c2c1=O)CCC3	0%	20%	?	-4%	4%	/
CCCn1c(-c2ccc[nH]c2=O)nc2ccccc21	-2%	1%	0%	1%	-20%	/
O=C(O)c1cc(N2N=C(C(F)(F)F)/C(=C/C=C/c3ccco3)C2=O)ccc1Cl	24µM*	-2%	-2%	-4%	-3%	/
CCn1cc(C(=O)O)c(=O)c2cnc(N3CCN(C(=S)Nc4ccc(F)cc4)CC3)nc21	-3%	-1%	-2%	-21%	1%	/
CC(C)c1ccc(NC(=O)C2(C)Cc3ccccc3C(=O)O2)cc1 (stereo not given)	-16%	/	/	/	/	-10%
O=C1/C(=C/c2cccs2)CCC/C1=C\c1cccs1	1.9µM*	?	?	1.3µM*	3.5µM*	/
Cn1cc(-c2nc3ccccc3[nH]2)c2ccccc21	4.3µM*	?	6%	?	?	22µM*
O=C(COc1cccc(Cl)c1)N/N=C\c1cc2ccccc2nc1Cl	3%	17%	10%	-2%	-5%	-2%
Fc1ccc(COc2ccc(C(=S)N3CCCC3)cc2)cc1	21µM*	?	?	2.2µM*	1.3µM*	/
Cc1ccc(-c2cc(C(=O)NCc3cnn(C)c3C)c3ccccc3n2)cc1C	2.1µM*	/	/	/	/	?
Oc1csc(Cc2nc(-c3ccccc3F)cs2)n1	-18%	?	-4%	?	5µM*	?
Cc1ccc(SCCSc2nc(N)cc(=O)[nH]2)cc1	?	21%	6%	6%	13%	/
CCCC1c2ccc(C)n2CCN1C(=O)Nc1ccccc1Cl (stereo not given)	12µM*	?	14%	20%	26%	?
Cc1cc(/C=C(\C#N)C(=O)N2CCOCC2)c(C)n1C1CCCC1	1.1µM*	?	1.6µM*	0.5µM*	0.32µM*	/
COc1ccccc1CC(=O)O/N=C(\N)c1ccccn1	-17%	?	6%	1%	21%	/
CN(C(=O)c1ccc2c(c1)OCO2)C1CCS(=O)(=O)C1 (stereo not given)	-1%	14%	0%	1%	-3%	/
O=C(Nc1nc2ccccc2s1)c1cc2c(s1)-c1ccccc1OC2	-11%	?	13µM*	26%	?	-13%
Cc1ccc(-c2nc3sc(CCNC(=O)c4ccc(Br)o4)c(C)n3n2)cc1	11µM*	/	/	/	/	/
Cc1cccc(-n2ncc3c(N4CCOCC4)ncnc32)c1	0.54µM*	?	?	0.35µM*	0.35µM*	-68%
O=C(N/N=C1\C2CN3CCN(C2)CC1(c1ccccc1)C3)Nc1ccccc1	-1%	-10%	0%	1%	1%	-16%
O=C(CSc1nnnn1-c1ccc(F)cc1F)Nc1ccccc1F	3%	0%	-3%	0%	5%	/
SMILES	FLuc modulator	ELG1 repair inh	ELG1 genotox	NPC1 promoter act	Rab9 promoter act	SMN2 splice up
CC(C)Cn1cc(NC(=O)NCc2ccccc2Cl)c2ccccc2c1=O	-3%	/	/	/	/	/
CCOC(=O)CC(=O)Nc1nc2ccccc2s1	-16%	?	?	1%	4%	3%
Cc1c(C(=O)Nc2cccc3cccnc23)oc2ccccc12	-18%	?	18%	26%	?	3%
CC1CCc2c(sc3ncnc(SCC(=O)Nc4ccc(C(=O)O)cc4)c23)C1 (stereo not given)	?	0%	3%	-1%	-2%	/
CCSc1nnc2c(n1)[nH]c1c(C)cccc12	12µM*	-7%	?	0%	5.6µM*	-37%
Cc1cccc(C)c1NC(=O)CN(C)C(=O)c1ccccc1Sc1ccccc1C#N	-3%	1%	-1%	?	-4%	/
COc1ccccc1C(=O)Nc1ccc2c(c1)nc1n2CCSC1	3µM*	?	?	?	1.8µM*	22µM*
COc1ccc2cc(-c3[nH]ncc3CN3C[C@@H]4CCC[C@H]3C4)ccc2c1	?	?	13%	1%	-1%	/
O=C(Nc1ccccc1F)c1ccc(COc2ccc(Cl)cc2Cl)o1	?	10%	-3%	-1%	0%	13µM*
Cc1ccc(CNC(=O)C2CC3Cn4c(nc5cc(Cl)c(Cl)cc54)C3N2C)o1 (stereo not given)	-1%	-3%	1%	-5%	1%	/
COc1ccc(-c2noc(CN(C)Cc3ccc(C)o3)n2)cc1	?	?	4%	1%	0%	/
Cc1ccc2cc(NC(=O)c3ccc(C(C)(C)C)cc3)ccc2n1	9.5µM*	?	-15%	-2%	2%	/
CS(=O)(=O)Nc1ccc(OCc2ccccc2)cc1	13µM*	?	15µM*	?	?	?
Cc1cc(=O)[nH]c2ccc(S(=O)(=O)NC3CCCCC3)cc12	1%	?	21µM*	-1%	-4%	/
Cc1ccc(NC(=O)c2cc(-c3ccc(C)o3)nc3ccccc23)cc1	?	1%	5%	1%	9%	10%
COc1cc(SC)ccc1C(=O)Nc1cccc(C2OCCCO2)c1	17µM*	?	3%	3.5µM*	1.4µM*	/
COc1ccccc1-c1nnc(SCC(=O)NC2CCS(=O)(=O)C2)n1N (stereo not given)	0%	0%	2%	0%	-3%	-6%
CCc1ccc(OCCSc2nc(-c3cccc(C)c3)nc3cc(=O)[nH]n23)cc1	-17%	/	/	/	/	/
CCOc1ccc(N=Nc2c(N)[nH][nH]c2=O)cc1	11µM*	?	?	?	?	?
O=C(NCc1ccccc1)c1ccccc1-c1nc2ccccc2[nH]1	-3%	19%	0%	-4%	5%	-25%

Screening results: PubChem BioAssay, National Center for Advancing Translational Sciences (NCATS)
